Shown are actives, neighbours in structure and some others; about 2.2% of the full set was active somewhere.
LMP1 NFkB inh = inhibitors of Epstein-Barr LMP1-induced NF-kappaB reporter | LMP1-induced NF-kappaB luciferase reporter cells, luminescence | inhibition, % at 12.5 µM | AID 504558 | 350,000 compounds, 0.69% hits; in the data active = inhibition above about 41%; inconclusive = no clear call, values can overlap the other calls;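 note: 0% = neutral control wells and 100% = reference inhibitor control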
EWS-Fli inh = blocks EWS/Fli oncoprotein-driven transcription; A673 NR0B1-luciferase reporter, viability-normalised; inhibition, % at 12.6 µM; 350,000 compounds, 0.67% hits;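 active = mean inhibition of at least 50% after viability correction, with every replicate also passing that limit; inconclusive = mean reaches 50% but only one of two replicates passes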;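 note: firefly luciferase signal divided by Alamar Blue viability fluorescence both relative to DMSO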
TRPM1 prom inh = inhibitors of MITF-driven TRPM1 promoter in melanoma cells | SK-MEL-5 TRPM1 promoter luciferase, 24 h | inhibition, % at 12.5 µM | 330,000 compounds, 0.83% hits;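 active = mean inhibition across replicates of 60% or more, whatever share of single replicates reaches that level; inconclusive = some that reach 60%, reason not given; inactive = mean inhibition across replicates below 60%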
LGR2 antag = blocks bursicon-induced cAMP signaling via Drosophila LGR2; HEK293 LGR2, CRE-luciferase, bursicon-stimulated, 4 h; inhibition, % at 9.99 µM; 380,000 compounds, 0.35% hits;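 active = drop in luminescence signal, shown as inhibition above about 50% in the replicate tests, limit read from the data, passing the limit was not always enough; inconclusive = probably only some replicates passing the limit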;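 note: agonist challenge used bursicon conditioned medium at about half maximal strength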
PAX8 inh HTS = PAX8 transcriptional activity inhibition | AID 652154 | RMG-I TPO-luciferase reporter, SteadyGlo, 24 h | 360,000 compounds, 1.2% hits | inhibition, % at 12.6 µM;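 active = mean replicate inhibition at least 60% with every replicate also reaching 60%; inconclusive = only one of the two criteria is met; inactive = mean below 60% and not all replicates reaching 60%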;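 note: luciferase light reporting Pax8 driven TPO promoter activity; plate controls were median of neutral control wells for no effect and mitoxantrone controls for full effect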
Shn3 3UTR inh = inhibitors of Schnurri-3 3'UTR reporter in osteoblasts. 360,000 compounds, 0.52% hits. Clone20 osteoblast Shn3 3'UTR firefly luciferase, 24 h. inhibition, % at 12.5 µM;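 active = mean inhibition of at least 75% with every replicate also reaching 75%; inconclusive = mean inhibition at least 75% but some replicate below; inactive = mean inhibition below 75%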;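 note: 0% = median of neutral control wells and 100% = pilot-screen positive control compound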
An asterisk follows results filed as active; ? = inconclusive; / = no result given; ! = not confirmed by another sample.

SMILES | LMP1 NFkB inh | EWS-Fli inh | TRPM1 prom inh | LGR2 antag | PAX8 inh HTS | Shn3 3UTR inh
C=C1CC2C3CC[C@@]4(OCOC45COCO5)[C@@]3(C)C(O)CC2[C@@]2(C)CCC(=O)C=C12 (stereo partly specified) | 7 | / | 15 | 1 | 64* | 14
Cc1nc(Cl)c(C(=O)NCc2ccccc2)c(C)c1Cl | 14 | -9 | -14 | -1 | 6 | 11
COc1cccc(/C=N/NC(=O)c2cc3c(OC)ccc(OC)c3[nH]2)c1O | 15 | -7 | 21 | 16 | 34 | 94*
C[C@@H]1CN([C@H](C)CO)C(=O)c2cc(NS(=O)(=O)c3ccc(Cl)cc3)ccc2O[C@@H](C)CCCCO[C@@H]1CN(C)CC1CCCCC1 | / | 61* | / | -4 | 78* | /
CS(=O)(=O)Nc1ccc2c(c1)[C@H]1C[C@@H](CC(=O)N3CCOCC3)O[C@H](CO)[C@H]1O2 | / | -10 | / | -3 | / | /
CN(C)c1ccc(NC(=S)NCC2CCCO2)cc1 (stereo unspecified) | -2 | -26 | -21 | -11 | 65* | -21
CCNC(=O)[C@H]1[C@H](CO)[C@H]2Cn3c(ccc(/C=C/c4ccccc4)c3=O)[C@@H]1N2C(=O)C1CCCC1 | / | -1 | / | -8 | 4 | /
O=C(N/N=C/c1sc(N2CCOCC2)nc1-c1ccccc1)c1ccc(O)cc1 | -4 | 10 | -8 | -4 | -11 | -1
COC(=O)c1c(NC(=O)COc2ccc(Cl)cc2)sc2c1CC(C)(C)NC2(C)C | -128 | / | 82* | 27 | 6 | 74
O=C(CSc1cccc[n+]1[O-])Nc1cc(S(=O)(=O)N2CCOCC2)ccc1N1CCOCC1 | -6 | 8 | -4 | -6 | 87* | -40
S=C(Nc1ccccc1)N1CCCCCC1 | 1 | / | 7 | / | -16 | 9
O=C(C[C@H]1CC[C@H](NS(=O)(=O)c2ccc(F)cc2)[C@H](CO)O1)NC1CCCCC1 | / | 2 | / | -3 | 5 | /
CO[C@@H]1CN(C)C(=O)c2cc(NC(=O)C3CCOCC3)ccc2OC[C@@H](C)N(CC2CC2)C[C@@H]1C | / | -1 | / | -12 | -3 | /
Cc1cc2c(cc1C)N(C(=O)CCl)CCN2C(=O)CCl | 0 | -12 | 94* | -10 | -3 | -2
COc1cccc(NC(=O)CNS(=O)(=O)c2ccc(Cl)cc2)c1 | 3 | / | -7 | / | / | 3
CC(C)NC(=O)N(C)C[C@@H]1OCCCC[C@H](C)Oc2ccc(NC(=O)Nc3ccc(C(F)(F)F)cc3)cc2C(=O)N([C@@H](C)CO)C[C@@H]1C | / | 4 | / | 4 | 69* | /
Cc1ccccc1Cn1c(O)c(N=NC(=S)Nc2ccccc2F)c2ccccc21 | 44* | 28 | 13 | 20 | 25 | 25
CC1C/C(=N\NC(=O)c2ccc(NS(=O)(=O)c3ccc(Br)cc3)cc2)CC(C)(C)C1 (stereo unspecified) | -4 | 9 | -13 | / | 86* | -22
Cc1cc(C)c(C)c(S(=O)(=O)ON2C(=O)c3ccccc3C2=O)c1C | 0 | 56* | 32 | 5 | / | 65
C[C@H]1CN([C@@H](C)CO)C(=O)Cc2cc(NC(=O)CCC(F)(F)F)ccc2O[C@H]1CN(C)S(=O)(=O)c1ccc(F)cc1 | 0 | 57*! | 21 | 10 | 13 | 17
CC(=O)N1CC[C@H]2[C@@H]1c1cc(-c3ccc(C#N)cc3)ccc1N(C)[C@H]2CO | / | 2 | / | -2 | 4 | /
O=C(Nc1ccc2ccccc2c1)c1ccccc1F | -51 | 21 | -8 | 52* | -37 | -5
Cc1cccc(C#CC2=CC(=O)CC(C)(C)C2)c1 | -16 | -12 | / | / | 0 | -48
C=CCSc1nc2ccccc2n1C(=O)/C=C/c1ccc(OC)c(OC)c1 | -13 | ? | 38 | 43 | / | 98*
C[C@H]1CN([C@@H](C)CO)S(=O)(=O)c2ccc(C#CC3(O)CCCC3)cc2O[C@H]1CN(C)C | / | 11 | / | -12 | / | /
SMILES | LMP1 NFkB inh | EWS-Fli inh | TRPM1 prom inh | LGR2 antag | PAX8 inh HTS | Shn3 3UTR inh
O=c1[nH]c(Nc2ccccc2Cl)cc2ccccc12 | -7 | -15 | -7 | -34 | -24 | -32
CCC(=O)Nc1ccc2c(c1)OC[C@@H](C)N(Cc1ccccc1)C[C@H](C)[C@H](OC)CN(C)C2=O | / | -6 | / | 1 | / | /
CN1c2ccc(-c3cccc(C#N)c3)cc2[C@@H]2[C@@H](CCN2C(=O)c2ccc(F)cc2)[C@@H]1CO | / | 14 | / | -9 | -3 | /
C[C@H](CO)N1C[C@H](C)[C@@H](CN(C)Cc2ccc(Cl)c(Cl)c2)OCCCC[C@H](C)Oc2ccc(NS(=O)(=O)c3ccc(F)cc3)cc2C1=O | / | 10 | / | 23 | 105* | /
CC[C@@H](C)[C@H](CNC)NC[C@@H](Cc1cccc2ccccc12)NCCc1cccc(C(F)(F)F)c1 | -6 | 45 | 98* | 14 | 103* | 97*
C[C@@H]1CCCCO[C@H](CN(C)C(=O)Nc2ccccc2)[C@H](C)CN([C@H](C)CO)C(=O)c2cc(NC(=O)Nc3ccc(C(F)(F)F)cc3)ccc2O1 | / | / | / | 29 | / | /
O=C(c1cnccn1)N1CC(=O)N2[C@@H](CO)[C@H](c3ccc(C#CC4CCCC4)cc3)[C@@H]2C1 | / | 2 | / | 3 | / | /
COc1ccc(C(=O)/C=C/C(=O)N(CC(=O)NC2CCCCC2)CC2CCCO2)c(O)c1 (stereo unspecified) | 29 | 56* | 98* | 104* | 82* | -8
ClC1=C(Cl)C(Cl)=C(Cl)C1=C/C=C/c1ccccc1 | 70* | 42 | 92* | 2 | -11 | 90*
COc1ccc(NC(=O)Nc2ccc(F)c(F)c2)c(OC)c1 | 67* | -33 | 74* | 17 | -19 | 3
C[C@H](CO)N1C[C@H](C)[C@@H](CN(C)Cc2ccccn2)Oc2cc(C3=CCCC3)ccc2S1(=O)=O | / | 17 | / | -16 | 17 | /
Cc1cc(Cl)n2c(nc3cc(F)c(F)cc32)c1C#N | 6 | 58* | 98* | 31 | 74* | 96*
C[C@H]1CN([C@@H](C)CO)C(=O)c2cc(C#CC3CCCC3)cnc2O[C@H]1CN(C)Cc1ccncc1 | / | 6 | / | 14 | -2 | /
CC(C)NC(=O)Nc1ccc2c(c1)C(=O)N([C@H](C)CO)C[C@@H](C)[C@H](CN(C)Cc1ccncc1)OCCCC[C@@H](C)O2 | / | / | / | -11 | -11 | /
CCC(=O)c1cc2c(C)cc(=O)oc2c(C)c1OC(C)=O | 3 | / | 4 | -2 | -16 | 18
Cc1ccc(C(=O)N/C(=C\c2ccc(-c3ccccc3[N+](=O)[O-])o2)C(=O)NCCCN(C)C)cc1 | 7 | -3 | 70* | -6 | 0 | 12
COc1ccc(OCCn2c(=N)n(CCO)c3ccccc32)cc1 | 5 | / | 6 | / | / | 16

From PubChem
